Sfp PPTase inh: blocks B. subtilis Sfp PPTase activity | Biochemical Sfp PPTase activity, qHTS | AID 1490 | Q9F4F7 | 3.5% of 310,000 active | Potency, µM, hits mostly inhibitors;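 also: the enzyme is Sfp with the accession as filed and its product quenches rhodamine fluorescence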
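After 15 min at room temperature with compound, 15 nM Sfp received 5 uM rhodamine-CoA plus 12.5 uM BHQ-2-ybbR (50 mM Hepes pH 7.6, 10 mM MgCl2). Rate came from the fluorescence difference over 30 min, ex 525/em 598 nm.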
PLK1 PBD block: inhibitors of human PLK1 polo-box domain binding; Plk1 PBD binding of FITC phosphopeptide, fluorescence polarization; Potency, µM, hits mostly inhibitors; 2.8% of 360,000 active; also: series mostly up to about 57 µM; nearly all actives have a fitted effect of over 65% in size
ALDH1A1 block: ALDH1A1 (human) enzyme inhibition | P00352 | 7.3% of 220,000 active | Potency, µM (titrated, usually from 75.3 µM), actives largely listed as inhibitors | Purified ALDH1A1, NADH fluorescence, propionaldehyde substrate; active = well fitted inhibition curve with a large enough effect, not every such curve was filed as active; inconclusive = small, poorly fitted or top-dose-only effect, or another doubt; inactive = no such curve, though single readings can be large or run the other way
Target sequence (P00352 whole entry, looked up): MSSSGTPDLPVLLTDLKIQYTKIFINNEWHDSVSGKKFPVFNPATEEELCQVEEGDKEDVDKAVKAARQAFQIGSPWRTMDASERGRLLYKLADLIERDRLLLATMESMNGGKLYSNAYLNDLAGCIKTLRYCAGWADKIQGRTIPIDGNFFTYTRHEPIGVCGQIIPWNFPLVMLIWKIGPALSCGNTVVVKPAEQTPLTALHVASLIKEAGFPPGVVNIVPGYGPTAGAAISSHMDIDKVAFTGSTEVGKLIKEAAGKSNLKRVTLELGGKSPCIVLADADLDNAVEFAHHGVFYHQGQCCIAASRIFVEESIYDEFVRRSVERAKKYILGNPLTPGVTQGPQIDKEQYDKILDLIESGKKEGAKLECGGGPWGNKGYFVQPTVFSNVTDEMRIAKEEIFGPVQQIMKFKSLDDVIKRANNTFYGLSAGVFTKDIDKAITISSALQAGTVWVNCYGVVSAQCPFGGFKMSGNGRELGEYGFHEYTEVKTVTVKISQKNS
Gal4-VP16 FLuc: counter-screen for ROR gamma inhibitors: Gal4-VP16 reporter. Drosophila S2 Gal4-VP16 UAS-luciferase, luminescence, 20 h. Potency, µM (highest dose often 53.6 µM), hits mostly inhibitors. 3.5% of 310,000 active. AID 2546;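 also: Gal4-VP16 expression switched on by copper sulfate through the metallothionein promoter; nearly all actives have a fitted effect of over 50% in size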
RORgamma inh: inhibitors of mouse ROR gamma transcriptional activity | P51450 | AID 2551 | 5.4% of 310,000 active | Potency, µM (highest dose often 53.6 µM), usual class: inhibitors | Drosophila S2 Gal4-RORgamma UAS-luciferase reporter, 20 h; also: nearly all actives have a fitted effect of over 60% in size
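Stable Schneider cell line, Gal4 DNA-binding domain fused to ROR gamma, UAS-luciferase. Cmpd 1 hr RT → CuSO4 700 uM final → 20 hr RT → luciferase reagent 10 min → luminescence.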
Large screens that a line does not name were inactive. This is a sample that favours compounds with a hit; in the whole collection about 12% have one here. Unless noted, calls follow the shape of the dose curve; as a rule, active = well fitted curve in the direction sought with a large enough effect; inconclusive = small, poorly fitted or top-dose-only effect, or another doubt; inactive = no such curve, though single readings can be large; an effect the other way counts as inactive or inconclusive.

O=C1S/C(=C\c2ccc(O)c([N+](=O)[O-])c2)C(=O)N1Cc1cccc([N+](=O)[O-])c1	PLK1 PBD block 23.8µM, ALDH1A1 block inconclusive
O=C(CSc1nnc(Cn2c(=O)sc3ccccc32)n1-c1ccccc1)N1CCOCC1	Sfp PPTase inh 56µM, PLK1 PBD block inconclusive
COc1cccc(N=Nc2c(=O)[nH]n3c(=O)c4c([nH]c23)CCC4)c1	PLK1 PBD block 30µM
CCOC(=O)c1c(/N=C/C2=C(O)CCCC2=O)sc(C)c1C	none
CCC(NC(=S)NCc1ccc(F)cc1)c1ccc(C)cc1 (stereo not drawn)	Gal4-VP16 FLuc 3.2µM, RORgamma inh 2.8µM (no result: ALDH1A1 block)
CC(/C=C1\SC(=S)N(NS(=O)(=O)c2ccc(C)cc2)C1=O)=C\c1ccccc1	PLK1 PBD block 19µM (no result: ALDH1A1 block)
Cc1ccc(N2C(N)=C(C#N)C(c3cc(CN4CCOCC4)cs3)C3=C2CC(C)(C)CC3=O)cc1 (stereo not drawn)	ALDH1A1 block inconclusive
NNC(=O)c1cnn(Cc2ccccc2)c1N	ALDH1A1 block 12.6µM
CC(C)[n+]1ccn(C2=C([O-])c3ccccc3C(=O)/C2=N\S(=O)(=O)c2ccccc2)c1	Gal4-VP16 FLuc inconclusive (no result: ALDH1A1 block)
CCCCCC/C(=N\NS(C)(=O)=O)c1ccccc1	none
O=C(COC(=O)c1c(F)cccc1F)Nc1cccc(S(=O)(=O)N2CCCCC2)c1	none (no result: Sfp PPTase inh, ALDH1A1 block, Gal4-VP16 FLuc, RORgamma inh)
CC(=O)c1coc2c1cc(O)c1ccccc12	none
COC(=O)c1oc(-c2ccccc2)nc1C	none
COc1cc2cc(C(c3nnnn3Cc3ccc(F)cc3)N3CCCCCC3)c(=O)[nH]c2cc1OC (stereo not drawn)	ALDH1A1 block inconclusive
N#CC1=C(N)Oc2n[nH]c(-c3cccs3)c2C1C1C=CCCC1 (stereo not drawn)	none
O=C(NCc1ccc(F)cc1)N1[C@H]2CC[C@@H]1C=C(c1ccc(F)cc1OCc1ccccc1)C2	none (no result: Sfp PPTase inh, ALDH1A1 block, Gal4-VP16 FLuc, RORgamma inh)
COc1ccccc1NC(=O)CN1CCN(c2ccccc2OC)CC1	none
C=CCOc1cccc(C(=O)N2CCCC(Nc3ccc4c(c3)OCCO4)C2)c1 (stereo not drawn)	RORgamma inh inconclusive (no result: ALDH1A1 block)
Cc1ccc(CSc2nc3ccccc3c(=O)n2Cc2ccco2)cc1	PLK1 PBD block 27µM, RORgamma inh inconclusive
Cc1ccc(S(=O)(=O)/C=C2\OCc3ccccc32)cc1	none (no result: Sfp PPTase inh, ALDH1A1 block, Gal4-VP16 FLuc, RORgamma inh)
Cc1nn(S(=O)(=O)c2ccc(F)cc2)c(C)c1S(=O)(=O)N1CCCCC1	none (no result: ALDH1A1 block)
CC(=O)c1sc(NCc2ccc(C)cc2)nc1C	none (no result: ALDH1A1 block)
O=C(c1ccco1)N1CCC2(CC1)CN(c1ccccc1)C2	ALDH1A1 block 14µM (no result: PLK1 PBD block)
Cc1nc(-c2ccc(S(=O)(=O)N3CCN(c4ccccc4)CC3)cc2)co1	none (no result: ALDH1A1 block)
COc1ccc(C(=O)O)nc1C	Sfp PPTase inh 45µM, RORgamma inh inconclusive (no result: ALDH1A1 block)
COc1ccccc1C(=O)Nc1nc(-c2ccc(S(=O)(=O)N3CCOCC3)cc2)cs1	PLK1 PBD block inconclusive, ALDH1A1 block inconclusive, Gal4-VP16 FLuc 3.2µM
NCC1CCC(C(=O)O)CC1 (stereo not drawn)	none (no result: PLK1 PBD block)
COc1ccc(CCNc2nc(C)c(C(C)=O)s2)cc1OC	Sfp PPTase inh 16µM, PLK1 PBD block 4.7µM (no result: ALDH1A1 block)
CC1Oc2ccccc2N(CC(=O)N2CCCCCC2)C1=O (stereo not drawn)	none (no result: ALDH1A1 block)
CC(C)OC(=O)CC(=O)c1sc2nc3c(cc2c1N)CN(C)CC3	Sfp PPTase inh 44.7µM, ALDH1A1 block inconclusive
Cc1cccc(OC(=O)c2cncc(Br)c2)c1	PLK1 PBD block 27µM
Cc1ccc(C)c(OCCCC(=O)Nc2ccccc2C(N)=O)c1	ALDH1A1 block 24µM, RORgamma inh inconclusive
CCOc1cc(/C=C2/SC(=S)N(C)C2=O)ccc1Oc1ccc([N+](=O)[O-])cc1[N+](=O)[O-]	ALDH1A1 block 0.4µM (no result: PLK1 PBD block)
Cc1cc(C)n(CCC(=O)N/N=C/c2ccc(Br)c([N+](=O)[O-])c2)n1	none (no result: ALDH1A1 block)

Screens (PubChem BioAssay)
